Test results taken from PubChem BioAssay (NCATS).
“And” between values parts separate entries of the source, which are not always exact repeats. Identical values can stand only once. Results filed as inconclusive are left out. Some compounds were tested as several samples or in several runs, with calls that do not always agree. The source made the active and inactive calls. Calls follow the shape of the dose curve; as a rule, active = well fitted curve in the direction sought with a large enough effect; inconclusive = small, poorly fitted or top-dose-only effect, or another doubt; inactive = no such curve, though single readings can be large; an effect the other way counts as inactive or inconclusive.

Experiments:
[1] = Viability qHTS for spleen associated tyrosine kinase inhibitor (SYKi) naive MV4-11 cells (AID 1963823); also: nearly all actives have a fitted effect of over 40% in size
How it was run: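 SYK inhibitor-naive MV4-11 cells, 500 per well, exposed to compounds for 72 hr at 37 C, 5% CO2. Viability read as CellTiter-Glo luminescence after 10 min at room temperature.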

[2] = Viability qHTS for spleen associated tyrosine kinase inhibitor (SYKi) drug resistant MV4-11 cells (AID 1963824); also: nearly all actives have a fitted effect of over 35% in size
How it was run: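 CellTiter-Glo luminescence, read 10 min after reagent addition, reports viability after a 72 hr compound exposure. Cells are an MV4-11 line made resistant to SYK inhibition, seeded at 500 per well onto compound-containing plates.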

[3] = Quantitative highthroughput screen to assess conditional lethalithy of NOMO1 cells grown in RPMI1640 with untreated serum (RPMI+s) (AID 1963876); also: nearly all actives have a fitted effect of over 35% in size;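 as to Viability: 100% = DMSO wells and 0% = empty wells without cells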
How it was run: (§1)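 Each medium arm—HPLM with 10% dialyzed FBS, or RPMI1640 with 5 mM glucose and 10% untreated or dialyzed FBS—was screened against an 11-point, 3-fold compound titration for 48 h at 37 °C, with CellTiter-Glo luminescence as endpoint.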

[4] = Quantitative highthroughput screen to assess conditional lethalithy of P12 Ichikawa cells grown in Human Plasma-Like Medium with dialyzed fetal bovine serum (HPLM+ds) (AID 1963879); details: Potency: viability; also: nearly all actives have a fitted effect of over 35% in size; as to Viability: series mostly up to about 46 µM
How it was run: as §1

[5] = Quantitative highthroughput screen to assess conditional lethalithy of SEM cells grown in Human Plasma-Like Medium with dialyzed fetal bovine serum (HPLM+ds) (AID 1963882); also: nearly all actives have a fitted effect of over 35% in size; as to Viability: series mostly up to about 46 µM
How it was run: as §1

[6] = Quantitative highthroughput screen to assess conditional lethalithy of SEM cells grown in RPMI1640 with unreated serum (RPMI+s) (AID 1963883); also: nearly all actives have a fitted effect of over 35% in size;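 as to Viability: 100% = DMSO wells and 0% = empty wells without cells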
How it was run: as §1

[7] = Quantitative highthroughput screen to assess conditional lethalithy of SEM cells grown in RPMI1640 with dialyzed fetal bovine serum (RPMI+ds) (AID 1963884); also: nearly all actives have a fitted effect of over 35% in size;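 as to Viability: series mostly up to about 46 µM; 100% = DMSO control wells and 0% = empty wells without cells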
How it was run: as §1

[8] = Cellular viability qHTS for adrenocortical cancer (ACC) cell line SW-13 (AID 1963989); details: SW-13 ACC cells viability, CellTiter-Glo, 48 h; activity (max response): stronger effect = lower value; also: nearly all actives have a fitted effect of over 65% in size;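 as to activity (max response): cells grown in serum-free medium with ITS supplement; % is scaled to controls: 0 for no effect and ±100 for the full control effect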
How it was run: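 Here, serum-free SW-13 cultures were dosed up to 46 uM. Following 48 h, ATP-dependent luminescence (CellTiter-Glo) reported viable cells, and logistic modeling produced IC50 values.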

[9] = Quantitative highthroughput screen to assess conditional lethalithy of P12 Ichikawa cells grown in RPMI1640 with dialyzed fetal bovine serum (RPMI+ds) (AID 1963880); details: Potency: P12-Ichikawa viability; also: nearly all actives have a fitted effect of over 35% in size;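 as to Viability: 100% = DMSO wells and 0% = empty wells on each plate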
How it was run: as §1

[10] = Quantitative highthroughput screen to assess conditional lethalithy of P12 Ichikawa cells grown in RPMI1640 with untreated serum (RPMI+s) (AID 1963881); details: Potency: viability; also: nearly all actives have a fitted effect of over 35% in size;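 as to Viability: series mostly up to about 46 µM; 100% = DMSO wells and 0% = empty wells without cells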
How it was run: as §1

[11] = Cellular viability qHTS for adrenocortical cancer (ACC) cell line NCI-H295R (AID 1963990); also: nearly all actives have a fitted effect of over 60% in size
How it was run: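 Viability of NCI-H295R after 48 h of treatment (final up to 46 uM) measured through cellular ATP luminescence.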

[12] = Quantitative highthroughput screen to assess conditional lethalithy of NOMO1 cells grown in Human Plasma-Like Medium with dialyzed fetal bovine serum (HPLM+ds) (AID 1963878); also: nearly all actives have a fitted effect of over 35% in size;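 as to Viability: 100% = DMSO wells and 0% = empty wells on each plate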
How it was run: as §1
Potency is read from the fitted curve at half-maximal effect.

Structure (SMILES) | Potency [1] | Potency [2] | Potency [3] | Potency [4] | Potency [5] | Potency [6] | Potency [7] | activity (max response) [8] | Potency [9] | Potency [10] | Potency [11] | Potency [12] | Potency [8]
CCC[C@H](N[C@@H](C)C(=O)N1[C@@H]2CCCC[C@H]2C[C@H]1C(=O)O)C(=O)OCC | inactive | inactive | 13200 nM (active) | inactive | inactive | inactive | inactive | 2.75% (inactive) |  |  |  |  | 
COc1cc(C(=O)NC2CCN(C)CC2)ccc1Nc1ncc2c(n1)N(C1CCCC1)CCC(=O)N2C(C)C | 5.9 µM (active) | 4.17 µM (active) | 20900 nM (active) | 9350 nM (active) |  |  |  |  | 16600 nM (active) | 11800 nM (active) | 25.1 µM (active) |  | 
Cc1ccc(CN2CCNCC2)cc1NC(=O)CNc1ccc(F)c(F)c1 | inactive | inactive | inactive | inactive | inactive | inactive | inactive | 11.8% (inactive) | inactive | inactive | inactive |  | 
Cc1ccc(S(=O)(=O)OCC(=O)Nc2ccc(C(=O)O)c(O)c2)cc1 | inactive | inactive | inactive | 23500 nM (active) |  | 16600 nM (active) |  | 6.62% (inactive) |  |  |  |  | 
O=C(NCC1CCCCN1)c1cc(OCC(F)(F)F)ccc1OCC(F)(F)F (stereo not given) | inactive | inactive | 332 nM (active) | 1870 nM (active) |  |  | inactive |  | 2960 nM (active) | 1660 nM (active) | inactive |  | 
CCC(C)(C)C(=O)O[C@H]1C[C@@H](C)C=C2C=C[C@H](C)[C@H](CC[C@@H]3C[C@@H](O)CC(=O)O3)[C@H]21 | 8.41 µM (active) and 9.34 µM (active) | 2.99 µM (active) and 3.72 µM (active) | 20900 nM (active) |  |  |  |  | -9.24% (inactive) and -17.2% (inactive) |  | 14800 nM (active) | inactive and 17.8 µM (active) | 18700 nM (active) | 
CN1CCN(c2ncc(-c3cc(Cl)cc(Cl)c3Cl)c(N)n2)CC1 | 16.6 µM (active) | 16.6 µM (active) | 332 nM (active) | 2640 nM (active) | inactive | inactive | inactive |  | 3720 nM (active) |  | 22.4 µM (active) |  | 
COc1cc([C@@H]2c3cc4c(cc3[C@H](O)[C@H]3COC(=O)[C@H]23)OCO4)cc(OC)c1OC | 26.6 nM (active) and 26.3 nM (active) | 37.6 nM (active) and 37.2 nM (active) | 4.2 nM (active) | 1.9 nM (active) | 2.6 nM (active) | 1.9 nM (active) | 2.6 nM (active) |  | 2.1 nM (active) | 2.1 nM (active) | 7.3 nM (active) and 50.1 nM (active) |  | 9.2 nM (active) and 44.7 nM (active)
FC(F)(F)c1ccc(CNc2ccc(Cc3c[nH]c4ncc(Cl)cc34)cn2)cn1 | 146 nM (active) and 417 nM (active) | 366 nM (active) and 833 nM (active) | 2340 nM (active) | 295 nM (active) | 1860 nM (active) | 132 nM (active) | 1480 nM (active) |  | 3310 nM (active) | 3710 nM (active) | inactive |  | 
CCc1nc(N)nc(N)c1-c1ccc(Cl)cc1 | 3.76 µM (active) | 3.76 µM (active) and 2.63 µM (active) | inactive | 1870 nM (active) |  | inactive |  |  |  | 10500 nM (active) | 2.59 µM (active) and 1.78 µM (active) |  | 1.46 µM (active) and 3.98 µM (active)
Clc1ccc(C(Cn2ccnc2)OCc2ccsc2Cl)c(Cl)c1 (stereo not given) | 8.33 µM (active) | 9.34 µM (active) | inactive |  |  |  |  |  |  |  | 31.6 µM (active) | inactive | 18.4 µM (active)
Cc1ccc(C(=O)N(CCCN)[C@@H](c2nc3cc(Cl)ccc3c(=O)n2Cc2ccccc2)C(C)C)cc1 | 0.0042 µM (active) | 0.0037 µM (active) | 1.3 nM (active) | 1.3 nM (active) | 1.2 nM (active) | 1.2 nM (active) | 1.3 nM (active) |  | 2.1 nM (active) | 1.3 nM (active) | 0.0794 µM (active) |  | 0.01 µM (active)
CN[C@H]1CCc2cc(OC)c(OC)c(OC)c2-c2ccc(OC)c(=O)cc21 | 0.0934 µM (active) | 0.0934 µM (active) | 9.3 nM (active) | 11.8 nM (active) | 6.6 nM (active) | 8.3 nM (active) | 7.4 nM (active) |  |  | 10.5 nM (active) | 0.0891 µM (active) |  | 0.1 µM (active)
NC(=O)[C@@H](CCC(F)(F)F)N(Cc1ccc(-c2ncon2)cc1F)S(=O)(=O)c1ccc(Cl)cc1 | 20.9 µM (active) | 18.6 µM (active) | inactive |  | 23500 nM (active) | 16600 nM (active) | 18700 nM (active) |  |  |  |  | 20900 nM (active) | 28.2 µM (active)
